Assay results: PubChem BioAssay (EPA / NIEHS)
Active and inactive are the calls of the source. The calls were made as follows: active = hit-call score of the fitted dose curve at least 0.9, where 1 is the maximum; inactive = score below 0.9.

Test: ATG_GATA_CIS: Attagene CIS-FACTORIAL HepG2 Assay for human GATA Binding Protein (AID 2282944)
Details: HepG2 GATA cis-element reporter, Attagene multiplex mRNA; actives raise or lower the signal
Procedure, shortened: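 HepG2 cells transiently transfected with multiplexed cis-element reporter units measure endogenous GATA activity; after 24 h compound exposure, reporter mRNA quantified by RT-PCR and capillary electrophoresis. Changes fitted in both directions vs DMSO.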

Structure (SMILES) | outcome | AC50
CCCSP(=S)(OCC)Oc1ccc(SC)cc1 (centres undefined) | inactive | –
COCC(=O)N(c1c(C)cccc1C)[C@H](C)C(=O)OC | inactive | –
Cc1cc(C)cc(C)c1 | inactive | –
CCOP(=S)(OCC)SCSc1cc(Cl)ccc1Cl | inactive | –
C=CC(=O)[O][Sn]([CH2]CCC)([CH2]CCC)[CH2]CCC | – | 536 nM (active)
N#CS | inactive | –
Cc1cccc(OP(=O)(Oc2cccc(C)c2)Oc2cccc(C)c2)c1 | inactive | –
C1CN2CCN1CC2 | inactive | –
COc1ccc([N+](=O)[O-])cc1O | inactive | –
CCC[N+](CCC)(CCC)CCC | inactive | –
O=c1nc(O)n(Cl)c(=O)n1Cl | inactive | –
O=NN1CCOCC1 | inactive | –
O=C(O)CC(O)(CC(=O)O)C(=O)O | inactive | –
CCOP(=S)(OCC)SCS(=O)(=O)C(C)(C)C | inactive | –
CC(c1ccc(O)cc1)c1ccc(O)cc1 | inactive | –
COc1nn(C(=O)NS(=O)(=O)c2ccccc2OC(F)(F)F)c(=O)n1C | inactive | –
CC(C)[N+](=O)[O-] | inactive | –
CC1(C)[C@H](C(=O)O[C@H](C#N)c2cccc(Oc3ccccc3)c2)[C@@H]1/C=C(\Cl)C(F)(F)F | inactive | –
C=C(C)[C@@H]1CC=C(C=O)CC1 | inactive | –
CC1CC(=O)O1 (centres undefined) | inactive | –

Structure (SMILES) | outcome | AC50
Brc1ccc(Br)cc1 | inactive | –
CC(C)O.CC(C)O.OCCN(CCO)CCO.OCCN(CCO)CCO.[Ti] | inactive | –
CCCCCCCCCCCCCl | inactive | –
CCOc1cc(C=O)ccc1O | inactive | –
O=S(=O)(C(Cl)(Cl)Cl)C(Cl)(Cl)Cl | inactive | –
CC(C)(C)c1ccccc1O | inactive | –
O=C(N[C@H]1CN2CCC1CC2)c1ccc2c(c1)OCCO2 | inactive | –
O=C(Cc1ccccc1)OCCc1ccccc1 | inactive | –
OCCN(CCO)CCO | inactive | –
OC[C@@H](O)[C@H]1O[C@@H]2O[C@H](C(Cl)(Cl)Cl)O[C@@H]2[C@H]1O | inactive | –
Oc1c(Cl)cc(Cl)cc1Cl | inactive | –
C[N+](C)(C)Cc1ccccc1 | inactive | –
OC(Cc1ccccc1Cl)(Cn1[nH]cnc1=S)C1(Cl)CC1 (centres undefined) | inactive | –
CCCCS(=O)(=O)Cl | inactive | –
CC1(C)[C@H](/C=C2\CCSC2=O)[C@@H]1C(=O)OCc1coc(Cc2ccccc2)c1 | inactive | –
C=CC(F)(C(F)(F)F)C(F)(F)C(F)(F)F (centres undefined) | inactive | –
O=C(CBr)c1ccc(O)cc1 | inactive | –
C#CCOC(=O)/C=C(C)/C=C/CC(C)CCCC(C)C (centres undefined) | inactive | –
CC(C)(C1CCC(O)CC1)C1CCC(O)CC1 (centres undefined) | inactive | –
